The whole screen tested about 360,000 compounds, of which about 2,300 (0.64%) were called active. The list comes from a sample in which actives are over-represented; it also holds similar structures and randomly drawn compounds. Unmarked numbers belong to inactive results.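 Rule for the calls: active = compounds giving at least 50% protection of heart cells from peroxide-induced death in the single-dose screen, raw or plate-pattern-corrected value; inactive = the rest.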

A short description of the assay: H9c2 cardiomyocyte survival under peroxide injury – uHTS, H9c2 cells, ATPLite luminescence, primary screen (AID 588492).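 Note: 0% = DMSO wells with peroxide and 100% = DMSO wells without peroxide.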 The settings on record: H9c2 cardiomyocytes, 2 h, at 20 µM, stronger effect = higher value.
Turning to `COc1cccc(C2c3[nH]c4ccccc4c3CCN2Cc2cccc(C)n2)c1` (stereo not given), the protection from H2O2 cell death was -1.8%.
To `O=C(NCC(O)c1nc2ccccc2[nH]1)c1ccc(Br)cc1` (stereo not given) belongs -3.3%; to `O=C(COC(=O)c1cccc(Br)c1)Nc1cccc2c1C(=O)c1ccccc1C2=O`, -6.9%.
For the molecule `COc1ccc(S(=O)(=O)N2CCCCCC2)cc1NC(=O)Cc1ccc(OC)c(OC)c1`, the protection from H2O2 cell death was 4%.
Take `Cc1cccnc1C(NC(=O)C1CCN(Cc2ccc(Cl)c(Cl)c2)CC1)c1ccc(Cl)cc1` (stereo not given): the protection from H2O2 cell death is 4.5%.
To `c1ccc(-c2cn3c(n2)CCc2ccc4cccnc4c2-3)cc1` belongs 61.6% (active).
For `O=C(CN1C(=O)c2cccnc2Oc2ccc(Cl)cc21)Nc1ccc(F)cc1`, the protection from H2O2 cell death was 21.7%.
On to `[2H]C(CCOS(N)(=O)=O)c1ccccc1` (stereo not given), for which the protection from H2O2 cell death was 3%.
In the case of `CCC(C)(C)NC(=O)C(c1cccc(OC)c1OC)N(CC(C)C)C(=O)CCC(=O)Nc1cc(C)on1` (stereo not given) it was 1.2%; in that of `Cc1ccc(OCCOCCOc2ccc(Br)cc2/C=N\NC(=O)c2ccncc2)cc1`, 6.5%.
To `Cc1occc1C(=O)N/N=C/c1ccc(-c2cccc([N+](=O)[O-])c2)o1` belongs 16.2%.
To `COc1ccc(CC(=O)N/N=C(\C)c2ccccn2)cc1` belongs 89.5% (active); to `COc1cccc(-c2cnc3c(NC(C)=O)cc(-c4cccc(NC(C)=O)c4)cn23)c1`, 41.9%.
Regarding `CC(Nc1ccccc1)c1cccnc1` (stereo not given), the protection from H2O2 cell death was 4.3%.
To `COCCNc1nc(-c2ccccc2)nc2c1oc1ccccc12` belongs 1.8%; to `CCCCNC(=O)C(C)N(CCN(C)C)C(=O)CCCCCN1C(=O)NC(c2ccc(Cl)cc2)C(C(=O)OCc2ccccc2)=C1C` (stereo not given), -27%; to `O=C(NCC(=O)N(Cc1cccs1)C(C(=O)NC1CCCCC1)c1ccco1)c1cccs1` (stereo not given), 68.2% (active).
To `Cc1cc(C)cc(NC(=O)Cn2cnc3c(nnn3Cc3ccc(F)cc3)c2=O)c1` belongs 0.7%; to `O=[N+]([O-])c1ccc2c(c1)C(N1CCOCC1)/C(=C/C1(O)CCCCC1)O2` (stereo not given), 1.3%; to `CCN(CC)c1ccc(C(=O)NNC(=O)CCc2nc3ccccc3c(=O)[nH]2)cc1`, 56.2% (active).
To `O=C(Oc1cccc(N2C(=O)C3C4c5ccccc5C(c5ccccc54)C3C2=O)c1)c1ccco1` (stereo not given) belongs -6.6%; to `CO/N=C(/CS(=O)(=O)c1ccc(Br)cc1)c1ccc(OC)cc1`, -11.9%; to `CN(C)c1nc(NN)nc(Nc2ccc(F)cc2)n1`, -2.7%.
As to `Cc1cccc(NC(=O)c2nc[nH]c2C(=O)NCC(=O)OCc2ccccc2)c1`, the protection from H2O2 cell death was 86.4% (active).
In the case of `Cc1c(C(=O)Nc2ccccc2Cl)oc2ccc(S(=O)(=O)N3CCC4(CC3)OCCO4)cc12` it was 0.9%.
In the case of `NC(=NC(=O)c1ccccc1)C1=C(O)CCC1=O` it was -0.2%; in that of `CCn1c(/C=N/NC(=O)c2ccc(OC)cc2)nc2ccccc21`, 50.7% (active).
To `COc1ccc(CNC(=O)c2ccc(NS(=O)(=O)c3ccc4[nH]c(=O)[nH]c4c3)cc2)cc1OC` belongs 0.1%; to `COc1ccc(-c2ccc3[nH]c4c(c3c2)CCN2C[C@H]3[C@H](C)ON(C)[C@H]3C[C@@H]42)cc1`, 54.5% (active).
Consider `Cc1cc2c(cc1S(=O)(=O)CCC(=O)NCc1ccccc1)OCC(=O)N2`, for which the protection from H2O2 cell death is 2.9%.
Consider `Cc1ccc(S(=O)(=O)Oc2ccc(/C=N/NC(=O)c3ccncc3)cc2)cc1`, for which the protection from H2O2 cell death was 2.7%.
In the case of `CCC1(CC)NC(=O)N(CC(=O)OCC(=O)Nc2ccc(C(F)(F)F)cc2)C1=O` it was 4.8%; in that of `Cc1ccc(C(=O)OCC(=O)NC2CCCCCCC2)cc1C`, -0.9%; in that of `Cc1ccc(S(=O)(=O)N2CCCC2C(=O)OCc2nc3sc(C)c(C)c3c(=O)[nH]2)cc1` (stereo not given), 34.2%.
For `COc1ccc(OC)c(Nc2nc(-c3ccc(O)c(O)c3)cs2)c1`, the protection from H2O2 cell death is 52% (active).
Consider `Cc1ccc2c(CSc3nncs3)cc(=O)oc2c1`, for which the protection from H2O2 cell death is -3.2%.
Take `CCOC(=O)c1cnc2nc(SCc3ccccc3Cl)[nH]n2c1=O`: the protection from H2O2 cell death is -2.4%.
For the molecule `Cc1c(Cl)c([N+](=O)[O-])nn1CCCC(=O)NC(C)c1ccccc1` (stereo not given), the protection from H2O2 cell death is 5.3%.
In the case of `COc1ccc(N(CC(=O)N/N=C/c2cccs2)S(=O)(=O)c2ccc(OC)c(OC)c2)cc1` it was 52.7% (active).
As for `Nc1nc2cc(Cl)ccc2n1N`, the protection from H2O2 cell death was 1.6%.
To `Cc1cccc(NC(=O)N2CCCCCC2)c1C` belongs -0.5%; to `Cc1nc(N2CCN(c3ccccn3)CC2)c2c(C)c(C(=O)Nc3ccc(F)cc3)sc2n1`, 71.4% (active); to `Oc1c(Cl)cc(Cl)cc1/C=N/c1ncn[nH]1`, 26.3%.
In the case of `CN(C)C(=O)c1cccc(-c2cnc3c(NC=O)cc(-c4ccc(F)cc4)cn23)c1` it was 12.9%; in that of `CCN(CC)C(=O)Cn1cc(S(=O)(=O)CC(=O)NCc2ccc3c(c2)OCO3)c2ccccc21`, 2.8%; in that of `O=C(NC(=O)N1CCSCC1)c1c(Cl)cccc1Cl`, 4.6%.
To `COc1ccc(-c2cc(NC=O)c3ncc(-c4cc(OC)c(OC)c(OC)c4)n3c2)c(OC)c1` belongs 17.5%.
Turning to `Cc1nn(C)c(C)c1S(=O)(=O)N1CCC(CO)(Cc2ccc(Cl)cc2)CC1`, the protection from H2O2 cell death is -21.2%.
On to `CC(C)c1c(C(=O)N/N=C/c2ccccc2C(=O)O)nnn1-c1nonc1N`, for which the protection from H2O2 cell death is 5.1%.
With `O=C(CN1CCN(S(=O)(=O)c2cc(Cl)ccc2Cl)CC1)c1ccc(O)c(O)c1`, the protection from H2O2 cell death is 55.1% (active).
With `CC(C)C1CCN(C(=O)C2CCC(=O)N(C3CCCCCC3)C2)CC1` (stereo not given), the protection from H2O2 cell death is -2.1%.
To `COc1ccc(CNC(=O)/C(C#N)=C/c2cccc(OC)c2OC)cc1` belongs 1.5%; to `c1ccc(C(=NNc2nc3ccccc3s2)c2ccccn2)cc1`, 51.5% (active); to `CC(C)c1cc(N=O)cc(C(C)C)c1O`, -7%.
As for `Cc1cccc(C)c1NC(=O)CNC(=O)c1ccc2c(c1)OCCO2`, the protection from H2O2 cell death was 0.8%.
For `Cc1c(C)n2c(SCC(=O)NC3CCCC3)nnc2[nH]c1=O`, the protection from H2O2 cell death is 1.3%.
As to `Cc1ccc(C(=O)N/C(=C/c2ccc(-c3cccc([N+](=O)[O-])c3)o2)C(=O)NCCCN(C)C)cc1`, the protection from H2O2 cell death is -22.6%.
To `CCN(CC)CCn1c(/N=C/c2cc(Br)ccc2O)nc2ccccc21` belongs 32.2%; to `COC(=O)c1cc(CNC(=O)CC(C)c2ccccc2)ccc1OC` (stereo not given), 9.7%; to `O=C(OCc1nnc(-c2ccccc2)o1)c1cc(=O)[nH]c2ccccc12`, 3.9%.
As to `COc1ccc(-c2nn3c(-c4ccccc4)nnc3s2)cc1OC`, the protection from H2O2 cell death is 63.1% (active).
To `COc1ccc2c(c1)C(NS(=O)(=O)OCC(Cl)(Cl)Cl)CCC2` (stereo not given) belongs -4.5%; to `CCN(CC)CCCN1C(=O)C(=O)/C(=C(/O)c2c(C)nc3ccccn23)C1c1ccc(C)o1` (stereo not given), 4.2%; to `Cc1cccc(Nc2nnc(SCC(=O)c3c(N)n(C4CC4)c(=O)[nH]c3=O)s2)c1C`, -2.2%.
In the case of `CC1(C(=O)NCC2CCOCC2)Cc2c(-c3cccc(C(N)=O)c3)ccnc2O1` (stereo not given) it was 9.5%; in that of `CCOC(=O)c1cc(-c2nnc(-c3cc(OC)c(OC)c(OC)c3)o2)c(C)nc1C`, 119% (active); in that of `COc1ccc(C(O)c2nc(-c3ccc4c(c3)OCO4)cs2)cc1` (stereo not given), -5.3%.
In the case of `Cc1onc(-c2ccccc2Cl)c1C(=O)OCc1nnc(-c2ccccc2)o1` it was -13.6%; in that of `N#C/C(=C\c1ccc(-c2cccc([N+](=O)[O-])c2)o1)C(=O)NCCN1CCOCC1`, 55% (active); in that of `Cc1ccc(NC(=O)C2CC2c2ccccc2)cc1` (stereo not given), -6.9%.
`c1ccc(CCc2ccccn2)cc1`: the protection from H2O2 cell death is -1.9%.
With `Cc1ccccc1NC(=O)COc1cccc2c1CCNC2=O`, the protection from H2O2 cell death was 70.7% (active).
As to `COCCNc1ccc(-c2n[nH]c(=O)c3ccccc23)cc1[N+](=O)[O-]`, the protection from H2O2 cell death was 40.1%.
To `COc1ccc(-c2cc(C(=O)N(C)Cc3ccc(OC)c(OC)c3OC)c3ccccc3n2)cc1OC` belongs 67.1% (active); to `CCOC(=O)c1ccc(N/C(=N/S(=O)(=O)c2ccccc2)c2ccccc2)cc1`, 1.3%; to `O=C1OC[C@@H]2CCCN2C(=O)[C@H](CC(=O)N(CCO)Cc2ccccc2)C/C=C\CC[C@@H]1Cc1ccc(F)cc1`, 2.9%.
To `COc1ccc2oc(C(=O)N(CC(C)C)C3CCS(=O)(=O)C3)c(C)c2c1` (stereo not given) belongs 2.8%; to `Cc1c(C(=O)O)nnn1-c1nonc1N`, 3.3%; to `N#Cc1ccc(C(c2ccc(C#N)cc2)n2cncn2)cc1`, 2.5%.
To `S=c1[nH]c2ccccc2c2ccccc12` belongs 50.1% (active); to `Cc1cc(NC(=O)C(C)N2C(=O)c3ccccc3S2(=O)=O)no1` (stereo not given), 6.5%.
Regarding `COC(=O)[C@@H]1CCCN1C(=O)c1cc(COc2cccc3cccnc23)on1`, the protection from H2O2 cell death was 11.6%.
`Cc1oc(C(N)=O)cc1COc1ccc(C(N)=O)cc1`: the protection from H2O2 cell death is -0.9%.
In the case of `CC(C)(C)c1ccc(NC(=O)COC(=O)CCc2nc3ccccc3c(=O)[nH]2)cc1`, the protection from H2O2 cell death was 36.5%.
In the case of `COc1ccccc1OCC(=O)Nc1ccccc1C(=O)NC1CC1` it was 4.6%.
As for `Cc1ccc(/C=N/NC(=O)CSc2nc3ccccc3o2)cc1`, the protection from H2O2 cell death is -4.4%.
For the molecule `COc1ccccc1C(=O)NC(CCSC)C(=O)NNC(=O)c1ccccc1C` (stereo not given), the protection from H2O2 cell death is 4.9%.
For the molecule `Cc1ccc(NS(=O)(=O)c2ccc3c(c2)NC(=O)CO3)cc1`, the protection from H2O2 cell death was -11.5%.
As for `C/C(=N\NC(=O)c1cccc([N+](=O)[O-])c1)c1cccnc1`, the protection from H2O2 cell death was 9.5%.
In the case of `CCOC(=O)c1nc(Nc2ccc(C(=O)OC)cc2)c2ccccc2n1` it was 50.6% (active).

The values are drawn from PubChem BioAssay AID588492 (Sanford-Burnham Center for Chemical Genomics, 2011).
